The campaign covered roughly 69,000 compounds. About 2,600 (3.8%) were called active. Cut-off read from the data, not from the text of the source: active = activity change below about -70% (passing the limit was not always enough); inconclusive = no clear call, values can overlap the other calls. The full list was thinned out, with actives kept by preference.
Assay: T. gondii growth inhibition with IFN-gamma, primary screen, cell-based (AID 1259416);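 note: host cells are HeLa cells infected with Toxoplasma gondii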
Details: Toxoplasma gondii growth in IFN-gamma-treated host cells; active compounds read low; concentration not given here

Row | SMILES | activity change, negative = inhibition
1 | Clc1cccnc1-c1cccc2[nH]ccc12 | 9.34% (inactive)
2 | COC(=O)c1ccc(-c2noc(-c3c(O)c4ccccc4[nH]c3=O)n2)cc1 | 21.8% (inactive)
3 | CSc1ccc(C2c3[nH]c4ccccc4c3CCN2C(=O)c2cc3ccccc3[nH]2)cc1 (stereo unspecified) | -96.3% (active)
4 | COc1ccc(S(=O)(=O)N2CCc3nc(-c4ccccc4)sc3C2)cc1OC | 62% (inactive)
5 | C[C@@H]1CN([C@@H](C)CO)C(=O)CCCn2cc(nn2)CO[C@H]1CN(C)S(=O)(=O)c1ccc(-n2cccn2)cc1 | -114% (active)
6 | O=C(/C=C/c1ccc2c(c1)OCO2)NCc1ccc(F)cc1 | 2.56% (inactive)
7 | O=S(=O)(c1ccc2c(c1)OCCO2)N1CCN(c2ccc(C(F)(F)F)cn2)CC1 | -88% (active)
8 | C[C@@H]1COCCN1c1cc(C2(S(C)(=O)=O)CC2)nc(-c2cccc3[nH]ccc23)n1 | -82.8% (active)
9 | CN(C)S(=O)(=O)c1ccc2c(c1)cc(C(=O)NCCC1=CCCCC1)n2Cc1ccncc1 | -54.8% (inactive)
10 | CCc1cccc(NC(=O)c2c(O)c3cccnc3n(-c3cccc(F)c3)c2=O)c1 | -96.6% (active)
11 | Cc1noc(C)c1CN1CC2C[C@H](C(=O)NCCN(C)C)N(C)C2C1 (stereo partly specified) | -7.4% (inactive)
12 | C=CCN(Cc1ccc(C)s1)C(=O)c1ccc(-c2nnn(C)n2)cc1 | -2.73% (inactive)
13 | Cc1cccc(-c2[nH]n3c(=O)cc(C(C)n4cnc5ccccc5c4=O)nc3c2C)c1 (stereo unspecified) | -29.3% (inactive)
14 | Cc1c(C(=O)N2CCCCC2)oc2ccc3c(c12)C(=O)CC1(CCCCCC1)O3 | -112% (active)
15 | CCCCc1ccc(S(N)(=O)=O)cc1 | -51.9% (inactive)
16 | C[C@@H]1CN([C@@H](C)CO)S(=O)(=O)c2ccc(C#Cc3cccc(F)c3)cc2O[C@H]1CN(C)S(=O)(=O)c1cn(C)cn1 | -31.1% (inactive)
17 | Cc1cccc(-c2nc(C)c(CCNC(=O)C(=O)Nc3cccc(Cl)c3)s2)c1 | -6.82% (inactive)
18 | CN(CCCc1ccccc1)C(=O)c1cc(CN2CCC(O)CC2)on1 | 6.96% (inactive)
19 | CN(C)C1CCN(C(=O)c2ccnn2-c2ccc3ccc(-c4ccccc4)cn23)CC1 | -101% (active)
20 | C[C@@H]1CCCCO[C@H](CN(C)C(=O)CCCN(C)C)[C@H](C)CN([C@@H](C)CO)C(=O)c2cc(NS(=O)(=O)c3ccc(Cl)cc3)ccc2O1 | -84.8% (active)
21 | Cc1ccsc1C(=O)N1CCCC2(C1)Nc1cccnc1NC2=NC1CCCC1 (stereo unspecified) | -22.8% (inactive)
22 | Cc1cc(C)cc(C(=O)Nc2ccc(-c3nc(Cn4cc(C)cn4)c(C)o3)cc2)c1 | 2.92% (inactive)

Row | SMILES | activity change, negative = inhibition
23 | O=C(C1CCCCC1)N1CCC2(CC1)Nc1ccc(Cl)cc1-n1cccc12 | -85.4% (active)
24 | CC1=NOC(C)(CNC(=O)c2csc(-c3cccs3)n2)C1 (stereo unspecified) | -3.52% (inactive)
25 | COCCn1cc(-c2nc(C(=O)NCCc3cccnc3)c3ccccn23)nc1C | -8.4% (inactive)
26 | O=C(CNC(=O)c1ccccc1F)c1ccc(Br)cc1 | 264% (inactive)
27 | CCCCc1ncc(CN2CCN(c3ccccc3OC)CC2C)[nH]1 (stereo unspecified) | -2.06% (inactive)
28 | CNC(=O)c1sc2ccccc2c1C1CCC(CNS(=O)(=O)c2cnn(C)c2)CC1 (stereo unspecified) | -10.6% (inactive)
29 | CC(=O)NCCc1csc(C2CCN(C(=O)NCc3ccc(F)cc3)CC2)n1 | -3.56% (inactive)
30 | Cc1nc2c(c(N3CCN(C(=O)c4ccccc4F)CC3)n1)CN(Cc1ccccc1)CC2 | -27.3% (inactive)
31 | COc1ccc(S(=O)(=O)CCNS(=O)(=O)N2CCCC(C)C2)cc1 (stereo unspecified) | 2.67% (inactive)
32 | Cc1oc(-c2cccc(Oc3ccccc3)c2)nc1CN1[C@@H]2CC[C@H]1CNC(=O)C2 | -8.53% (inactive)
33 | COC(=O)c1cc2n(n1)CCCN(C(=O)COc1ncnc3ccccc13)C2 | 2.6% (inactive)
34 | O=C(COc1ccccc1Cl)Nc1ccc(Oc2ccc(F)cc2)c(C(F)(F)F)c1 | -7.01% (inactive)
35 | N#Cc1ccc(-c2ccc([C@@H]3[C@@H](CO)N4C(=O)CNC[C@H]34)cc2)cc1 | -24.8% (inactive)
36 | CC1(C)CC(=O)c2cnc3cc(-c4ccccc4)nn3c2C1 | -86.8% (active)
37 | CCCC(=O)Nc1ccc2c(c1)OC[C@@H](C)N(CC1CCOCC1)C[C@H](C)[C@H](OC)CN(C)C2=O | -83.2% (active)
38 | N#Cc1ccc(C(=O)N2CCC3C2CCC(=O)N3c2cccnc2)cc1 (stereo unspecified) | -20.1% (inactive)
39 | COc1ccc(-c2nc(C)c(CCNC(=O)C(=O)Nc3cccc(OC)c3)s2)cc1 | 487% (inactive)
40 | O=C1CCc2cc(NC(=O)c3cc(-c4ccccc4)nc4ccccc34)ccc2N1 | -32.2% (inactive)
41 | CC(C)(O)CC[C@@H](O)[C@](C)(O)[C@@H]1CC[C@@]2(O)C3=CC(=O)[C@@H]4C[C@@H](O)[C@@H](O)C[C@]4(C)[C@@H]3CC[C@]12C | 12.2% (inactive)
42 | NCC(=O)CCC(=O)OCc1ccccc1 | 9.17% (inactive)
43 | Cc1ccsc1-c1cn(CC2(Cn3ccnc3C)CC2)nn1 | 8.54% (inactive)
44 | COCc1cnc2n1CCN(C(=O)c1oc3ccccc3c1C)C2C (stereo unspecified) | 1.32% (inactive)

Row | SMILES | activity change, negative = inhibition
45 | CCN(CC)Cc1cnc2n1CCN(Cc1csc(C)n1)CC2 | 4.3% (inactive)
46 | CO[C@@H]1CN(C)C(=O)c2cc(NC(=O)NC3CCCCC3)ccc2OC[C@H](C)N(CC2CCOCC2)C[C@H]1C | -30.9% (inactive)
47 | COc1cccc(OCC(=O)NCCc2sc(-c3cccc(F)c3)nc2C)c1 | 11.4% (inactive)
48 | O=C(NC1CC1)C1CN(Cc2cnc(NCc3ccccc3)nc2)CCN1 (stereo unspecified) | -0.724% (inactive)
49 | CCC(=O)Nc1ccc(-c2nc(Cn3cccn3)c(C)o2)cc1 | 61.8% (inactive)
50 | O=C(Cn1c(C(=O)c2ccccc2)nc2ccccc21)c1ccc(Br)cc1 | -103% (active)
51 | CN(Cc1nc(-c2ccncc2)no1)C(=O)c1cc2ccccc2s1 | -2.68% (inactive)
52 | COc1ccc(CNC(=O)c2c(O)c3cccnc3n(-c3ccc(F)cc3)c2=O)cc1 | 85.2% (inactive)
53 | CC(=O)c1cnc2ccc(-c3cc(Cl)c(O)c(Cl)c3)nc2c1NC1CCC(CN(C)C)CC1 (stereo unspecified) | -75.6% (active)
54 | O=C(C1CCN(S(=O)(=O)c2ccc3[nH]c(=O)ccc3c2)CC1)N1CCN(c2ccccc2F)CC1 | 27.2% (inactive)
55 | Cc1cccc(C2c3[nH]c4ccccc4c3CCN2C(=O)C(=O)CCc2ccccc2)n1 (stereo unspecified) | -13.8% (inactive)
56 | Nc1cc(C(F)(F)F)c(-c2cc(N3CCOCC3)nc(N3CCOCC3)n2)cn1 | -74.6% (active)
57 | CC(C)(C)CN1CC2CN(C(=O)Nc3ccccc3)CC21 (stereo unspecified) | -37.8% (inactive)
58 | O=C(c1cnccn1)N1CCC2(CC(=O)N(c3cccc(F)c3)C2)C1 (stereo unspecified) | -1.06% (inactive)
59 | CNC(=O)c1ccccc1Nc1nc(Nc2ccc(N3CCOCC3)cc2OC)ncc1Cl | -72.7% (active)
60 | C[C@H]1CN([C@@H](C)CO)C(=O)CCCn2cc(nn2)CO[C@@H]1CN(C)S(=O)(=O)c1ccc(-n2cccn2)cc1 | -30.5% (inactive)
61 | Cc1nc(-c2cccnc2)sc1C(=O)N(CCN(C)C)Cc1ccc2c(c1)OCO2 | -47.1% (inactive)
62 | O=C(CN1CCN(c2ccccn2)CC1)Nc1ccc(Br)cc1 | -9% (inactive)
63 | COc1ccccc1-n1cc(CNC(=O)c2ccc(=O)n(C)c2)cn1 | 1.65% (inactive)
64 | O=C(COC(=O)c1ccc(Cl)nc1)NCc1ccc2c(c1)OCO2 | 8.52% (inactive)
65 | Cc1cc(NC(=O)CC2CCCCC2)n(-c2ncnc3c2cnn3-c2ccc(Cl)cc2)n1 | 16.1% (inactive)
66 | C/C=C/c1ccccc1[C@@H]1[C@@H](C#N)N(c2nc(CC)cs2)[C@@H]1CO | 1.59% (inactive)

Row | SMILES | activity change, negative = inhibition
67 | COc1ccc(-n2c(=O)c(C(=O)Nc3ccccc3C)c(O)c3cccnc32)cc1 | 33.1% (inactive)
68 | O=S(=O)(c1ccc(Cl)c(Cl)c1)N1CCC2(CC1)Nc1ccccc1-n1cccc12 | 43% (inactive)
69 | Cc1noc(C)c1S(=O)(=O)Nc1ccc2c(c1)C(=O)N([C@@H](C)CO)C[C@H](C)[C@@H](CN(C)C(=O)Nc1cccc3ccccc13)OCCCC[C@H](C)O2 | 141% (inactive)
70 | CC(C)n1cnc(-c2cc(C(=O)N3CCC(N(C)C)CC3)c3ccccn23)c1 | -48.2% (inactive)
71 | CCC(=O)N1Cc2cc(C(=O)NCc3cccc(F)c3)nc(-c3cccc(C4=CCCC4)c3)c2[C@H]1CCO | -51.7% (inactive)
72 | CC1=C(C(=O)NCCCN2CCCCC2)C2(CCN(S(C)(=O)=O)CC2)OC1=O | 16.4% (inactive)
73 | CC(C)(C)c1ccc(C(=O)NC(=S)Nc2ccc(N3CCCCC3)cc2)cc1 | -87.8% (active)
74 | Cc1[nH]c2ccccc2c1Sc1ccc(Cl)cc1 | -55.7% (inactive)
75 | Cc1oc(-c2ccc(NC(=O)c3ccc(C(C)(C)C)cc3)cc2)nc1Cn1cccn1 | -96.9% (active)
76 | CCCn1cc(S(=O)(=O)NCC2CCC(c3ccc(C(N)=O)c(C)n3)CC2)c(C)n1 (stereo unspecified) | 19.4% (inactive)
77 | Cc1ccc(-c2nc3c(s2)CN(C(=O)Nc2ccc(C)cc2C)CC3)cc1 | 210% (inactive)
78 | Cc1ccccc1NC(=O)c1ccc2ccc(N3CCN(CC4CC4)CC3)n2c1 | 2.07% (inactive)
79 | Cc1noc(C[C@H]2C[C@@H]3CN(C(=O)c4ccco4)C[C@H]3O2)n1 | -25% (inactive)
80 | Cc1ncc(C(=O)O)c(-c2ccccc2)n1 | 0.375% (inactive)
81 | CC(C)n1cnc2c(N3CCOCC3)nc(C3CCN(Cc4cccnc4)CC3)cc21 | 1.27% (inactive)
82 | COc1cc(COC2CN(C(=O)c3csc(SC)n3)CC(=O)N(C(C)C)C2)cc(OC)c1 (stereo unspecified) | -6.26% (inactive)
83 | COCC(=O)N1CCC2(CC1)C(=O)N(c1cncnc1)c1ccccc12 | -5.94% (inactive)
84 | O=c1[nH]c2ccccc2n1C1CCN(CCOc2ccccc2)CC1 | -49.4% (inactive)
85 | CCOc1ccccc1CNC(=O)c1nc(-c2cccc(F)c2)n2c1CCCCC2 | -84.4% (active)
86 | COc1cc2c(cc1CNC(=O)c1cc3n(n1)CCCN(C)C3)CCC2 | 5.16% (inactive)

Source: PubChem BioAssay AID1259416 (Broad Institute, 2018)
